Screening data as filed in PubChem BioAssay.
Compounds with a hit are over-represented: about 4.1% of the library has one in this group of screens.
DAX1 inh-1 – inhibitors of human orphan nuclear receptor DAX1 (NR0B1). P51843. HEK293 Gal4-DAX1 luciferase reporter, luminescence. inhibition, % at 6.75 µM. 340,000 compounds, 0.99% hits;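 active = inhibition above the mean over all tested compounds plus 3 SD, cut at about 4.2% in these data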;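 note: inhibition shows as a rise in luminescence from relieved DAX1 repression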
Target sequence (P51843 207-470 limits assumed): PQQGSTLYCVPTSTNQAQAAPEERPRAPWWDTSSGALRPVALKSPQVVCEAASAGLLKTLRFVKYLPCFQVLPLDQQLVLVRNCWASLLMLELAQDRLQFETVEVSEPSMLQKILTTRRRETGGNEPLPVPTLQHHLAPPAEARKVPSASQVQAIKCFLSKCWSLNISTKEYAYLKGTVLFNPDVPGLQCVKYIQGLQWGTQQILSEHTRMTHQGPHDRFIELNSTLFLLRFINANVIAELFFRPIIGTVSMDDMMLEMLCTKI
PolyA inhibitor – yeast polyadenylation inhibition. 300,000 compounds, 0.02% hits. S. cerevisiae SKY197-pL101 polyadenylation reporter, beta-gal luminescence; efflux-impaired pdr1/pdr3 knockout yeast; score 100 = 6 SD above DMSO. activity score, % at 12 µM;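 active = lowest replicate activity score at least 50, where 100 means six control SD above control mean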;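 note: yeast exposed to compound for 9 h at 30 °C; higher score means more reporter readthrough which indicates perturbed polyadenylation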
hcDAF12 agonist – activates DAF-12 receptor from parasite H. contortus | HEK293 hcDAF-12 lit1-tk-luc reporter, luminescence; 0% DMSO, 100% Δ7-dafachronic acid | activation, % at 6.8 µM | AID 652067 | 370,000 compounds, 1.4% hits;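 active = activation above the mean of all tested compounds plus 3 SD, cut at about 5.5% in these data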
DAX1 inh-2 – blocks DAX1 repression of SF-1 activated StAR promoter; HEK293T StAR-luciferase reporter, SF-1/DAX-1 repression relief; inhibition, % at 6.8 µM; 370,000 compounds, 1.1% hits;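 active = inhibition above the mean over all tested compounds plus 3 SD, cut at about 3.6% in these data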;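 note: higher inhibition means more luminescence from relief of DAX-1 repression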
ssDAF-12 act – S. stercoralis DAF-12 activation, primary screen; activation, % at 6.8 µM; HEK293 ssDAF-12/GRIP1 lit1-tk-luc reporter, luminescence; % of 3 µM dafachronic acid response; 370,000 compounds, 1% hits;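 active = activation above the mean over all tested compounds plus 3 SD, cut at about 0.9% in these data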
hgDAF-12 ag – activates the H. glycines DAF-12 receptor ligand-binding domain | HEK293 GAL4-hgDAF12 UAS-luciferase reporter, agonist luminescence; normalized to butyrate control | 370,000 compounds, 1.8% hits | AID 687014 | activation, % at 6.8 µM;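 active = activation above a cutoff set at the mean of all screened compounds plus 3 SD, cut at about 10% in these data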
Large screens that a line does not name were inactive.

CC(C(=O)N1CCN(c2ccccc2)CC1)N1C(=O)C2CC=CCC2C1=O (stereo not drawn)	DAX1 inh-1 5.0
O=C(Nc1ccc(NC(=S)NC(=O)c2ccco2)cc1)c1ccccc1	none
COc1cc(C=Nn2c(-c3cc(-c4ccccc4)n[nH]3)n[nH]c2=S)ccc1OC(C)=O	none (no result: DAX1 inh-1, PolyA inhibitor)
COC(=O)[C@]1(Cc2ccccc2)N[C@H](CN(C)C(=O)Nc2ccc(Cl)cc2)[C@@H]2C(=O)N(Cc3ccccc3)C(=O)[C@@H]21	none (no result: PolyA inhibitor)
CSc1c(-c2ccccn2)c(N)nn1C(=O)C1CCC1	none
C=CCc1ccccc1OCCSc1nc2ccc([N+](=O)[O-])cc2s1	ssDAF-12 act 2.0
COc1cccc(-c2cc(C(=O)NCC3CCCO3)on2)c1 (stereo not drawn)	hgDAF-12 ag 11.2
Cc1ccc2c(c1)NC(=O)C(CC(=O)NC1CCCCC1C)O2 (stereo not drawn)	DAX1 inh-1 4.8
COc1ccc(N=Nc2nc3cc(Br)c(Br)cc3n2C)c(OC)c1	ssDAF-12 act 1.6 (no result: PolyA inhibitor)
Oc1ccccc1/C=N/Nc1nccnc1Cl	none
CCc1ccc(C(=O)C(C)OC(=O)c2nc3nc(C)cc(C)n3n2)cc1 (stereo not drawn)	none
CC(C)c1cc(C(N)=O)c(NC(=O)c2cccc(COc3ccc(Cl)cc3)c2)s1	hgDAF-12 ag 13
O=C(CCc1nnc(CCCc2ccccc2)o1)N1CCCCCC1	DAX1 inh-1 5.0
CC(C)(C)OC(=O)N1CCC(N[C@@H](Cc2ccccc2)C(=O)NCC(c2ccccc2)c2ccccc2)(C(=O)NC2CCCCC2)CC1	none (no result: DAX1 inh-1, PolyA inhibitor, DAX1 inh-2)
Cc1ccccc1N1CCN(S(=O)(=O)c2ccc3c(c2)n(C)c(=O)c(=O)n3C)CC1	none (no result: DAX1 inh-1, PolyA inhibitor)
CC1CCN(CC(=O)Nc2ccc(Br)cc2[N+](=O)[O-])CC1	none
Nn1c(SCc2cccc(Br)c2)nnc1-c1cccnc1	none
O=C(O)c1nccnc1C(=O)Nc1ccc(S(=O)(=O)N2CCOCC2)cc1	ssDAF-12 act 1.8
CC(C)c1ccc(NC(=O)CCNC(=O)N2CC(=O)Nc3ccccc32)cc1	DAX1 inh-2 3.9
Fc1ccc(CSc2nncn2NCc2ccccc2)cc1	DAX1 inh-1 6.9
CC(=O)c1ccc(NC(=O)CCS(=O)(=O)c2ccc3c(c2)n(C)c(=O)c(=O)n3C)cc1	DAX1 inh-1 4.8 (no result: hcDAF12 agonist, DAX1 inh-2, ssDAF-12 act, hgDAF-12 ag)
COc1cccc2sc3cc(C#Cc4ccccn4)ccc3c(=O)c12	none (no result: PolyA inhibitor)
COc1ccc(/C=C2\SC(=S)N(CCCC(=O)Nc3ccccc3C(=O)O)C2=O)cc1OC	hcDAF12 agonist 6.3
COc1cccc(-c2ccc3c(N)c(C(=O)NC4CC4)sc3n2)c1	DAX1 inh-1 4.7, hgDAF-12 ag 11
C/C(=N\NC(=O)c1ccc(-n2cnnn2)cc1)c1ccc(C)cc1	none (no result: PolyA inhibitor)
COC(=O)[C@]12C[C@H](CC(=O)N3CCCC3)C(=O)N(Cc3cccc4ccccc34)C1=C[C@H](C(C)(C)C)O[C@@H]2C	none (no result: DAX1 inh-1, PolyA inhibitor)
COc1cccc(N2CCN(c3ccc(N4C(=O)CCC4=O)cc3[N+](=O)[O-])CC2)c1	DAX1 inh-1 6.6
O=C(Nc1ccc2c(c1)OCCO2)c1cncc(Br)c1	hgDAF-12 ag 11.1
CCOC(=O)[C@H]1NN=C(C(=O)OC)[C@@H]1c1ccccc1	none
Cc1cc2nc(-c3ccccc3)c(Cc3cccc(Cl)c3)n2c(C)c1Br	hgDAF-12 ag 10.6 (no result: DAX1 inh-1, PolyA inhibitor)
O=C(CSCc1ccccc1)Nc1ccc2c(c1)OCO2	DAX1 inh-2 3.8
O=C(CCCOc1ccccc1)Nc1nc2ccccc2[nH]1	hgDAF-12 ag 12
CN1OC[C@@H]2CN(C(=O)c3ccc([N+](=O)[O-])cc3)[C@H](c3ccccc3Br)C[C@@H]21	none (no result: DAX1 inh-1, PolyA inhibitor)
CCN(CC)c1ccc(/C=N/NS(=O)(=O)c2ccc(CNC(C)=O)cc2)cc1	none
COc1ccccc1NC(=O)/C=C\c1ccco1	hcDAF12 agonist 5.6
CCCC1CCC2(CCCN2CCOC(=O)Nc2ccccc2C)CC1 (stereo not drawn)	none (no result: DAX1 inh-1, PolyA inhibitor, DAX1 inh-2)
CC(C)CN1C(=O)[C@]2(CC(=O)N(C)C2c2ccccc2)c2cc(-n3cc(CO)nn3)ccc21 (stereo partly drawn)	none (no result: DAX1 inh-1, PolyA inhibitor)
Cc1c(C(=O)Nc2nccs2)oc2ccc(F)cc12	hcDAF12 agonist 6.3, ssDAF-12 act 1.6 (no result: PolyA inhibitor)
CCOC(=O)N1CCN(Cc2ccc(OCC(O)CN3CCCCC3)cc2)CC1 (stereo not drawn)	none
Cc1ccc(C(=O)Nc2ncc(Cc3ccc(F)cc3)s2)o1	DAX1 inh-2 4.2
COC(=O)[C@]12C[C@H](CC(=O)N3CCN(C(=O)c4ccco4)CC3)C(=O)N(CCC3=CCCCC3)C1=C[C@H](COCc1ccccc1)O[C@@H]2C	none (no result: DAX1 inh-1, PolyA inhibitor)
CC(C)c1cc(CNC(=O)CCc2nnc(CCCc3ccccc3)o2)on1	none
O=C1c2ccccc2C(c2nnnn2-c2ccc3ccccc3c2)N1C1CC1 (stereo not drawn)	none (no result: DAX1 inh-1, PolyA inhibitor)
